The panel holds about 79,000 compounds, 15% with a hit somewhere; the sample as a whole holds those more often. Active and inactive are the calls of the source. Rule as the data show it: active = growth inhibition above about 70%; inactive = the rest.
Assay: NCI Yeast Anticancer Drug Screen. Data for the bub3 strain (AID 167)
Settings: S. cerevisiae bub3 mutant strain, at 50.0 µM, stronger effect = higher value
How it was run: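 Mutant yeast screening strain plus compound; vehicle-treated cultures serve as the 0% inhibition reference.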

SMILES	growth inhibition
C/C=N\N1C(=O)c2ccccc2C1=O	19.4% (inactive)
[Cl][Ce]([Cl])[Cl]	24.1% (inactive)
CCCCN(CCCC)CCCCCCCCCCCO	30.8% (inactive)
CCCCCCCCCCCCCCCCCCCOc1ccc(OCCCCCCCCCC)cc1	0.2% (inactive)
Cc1ccc(NC(=O)CSc2nnc(Cc3ccccc3)o2)c(C)c1	-3.3% (inactive)
CCN(CC)CCNc1ccccc1	-4.9% (inactive)
Cc1ccc(N=Nc2ccc([N+](=O)[O-])cc2)c([N+](=O)[O-])c1	18.4% (inactive)
C/C(=C\c1ccc(F)cc1)C(=O)O	14.9% (inactive)
COc1ccc(-c2cc(-c3ccc(OC)cc3)cc(-c3ccc(OC)cc3)c2)cc1	-14% (inactive)
CCOC(=O)C12CCCC1(O)N(NC(=O)c1ccccc1)C(C)=C2C(=O)OC (stereo not drawn)	2.95% (inactive)
NCCNCCCCCCCCCCCCOS(=O)(=O)O	-25% (inactive)
COc1ccc(CNc2cnc3cc(N)ccc3n2)cc1OC	-19.3% (inactive)
COc1ccc(/C(=C/n2ccnc2)C(O)c2ccc(OC)c(OC)c2)cc1OC (stereo not drawn)	-2.8% (inactive)
CC(C)(c1ccccc1)C(C)(C)c1nc(-c2ccccc2)cc(-c2ccccc2)n1	-0.95% (inactive)
Cc1cccc([B-]23OCC[N+]2(CNC(=O)c2ccccc2O)CCO3)c1 (stereo not drawn)	-18.4% (inactive)
O=c1[nH]c2ccccc2c(O)c1O	1% (inactive)
N#Cc1cc2c3ccccc3ncc2c2ccccc12	-1.7% (inactive)
OCC1SC(O)C(O)C(O)C1O (stereo not drawn)	25.1% (inactive)

Reference: PubChem BioAssay (NCI)
